# Only some compounds are listed: those with a hit (about 2.6% of all), similar ones and a draw of the others.
# AmpC nodet inh: inhibitors of E. coli AmpC beta-lactamase without detergent | P00811 | AmpC nitrocefin hydrolysis, absorbance 480 nm, no detergent | Potency, µM (series often up to 28.7 µM) | actives 1.8% (n = 71,000)
# Target sequence (P00811 whole entry, looked up): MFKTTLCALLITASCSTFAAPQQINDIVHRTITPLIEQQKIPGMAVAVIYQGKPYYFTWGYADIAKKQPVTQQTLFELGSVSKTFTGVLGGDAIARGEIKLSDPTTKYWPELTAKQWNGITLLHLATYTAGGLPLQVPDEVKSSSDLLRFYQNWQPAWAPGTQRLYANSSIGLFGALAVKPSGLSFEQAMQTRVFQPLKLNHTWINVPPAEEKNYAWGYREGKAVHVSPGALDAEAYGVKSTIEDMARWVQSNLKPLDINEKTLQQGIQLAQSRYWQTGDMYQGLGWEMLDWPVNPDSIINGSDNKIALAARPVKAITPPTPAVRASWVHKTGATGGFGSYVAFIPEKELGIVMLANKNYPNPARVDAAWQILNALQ
#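 AmpC, 20 mM phosphate pH 7.0; 15 min cpd preinc, RT; start with nitrocefin (800 uM stock); A480 kinetic read, 20 s intervals, 4 min. No-enzyme wells = negative control.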
# AmpC inh det: inhibitors of E. coli AmpC beta-lactamase with detergent. Potency, µM (top dose mostly 28.7 µM). purified AmpC, nitrocefin hydrolysis with detergent. actives 0.09% (n = 71,000). AID 584. P00811; active means well fitted curve in the direction sought with a large enough effect; inconclusive means small, poorly fitted or top-dose-only effect
#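 E. coli AmpC (5.3 nM) in 20 mM phosphate pH 7.0 with 0.01% Triton X-100, preincubated 15 min RT with compound; nitrocefin (2 uL of 800 uM stock) hydrolysis followed by 480 nm absorbance every 20 s over 4 min.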
# Prx2 Sm inh: inhibitors of Schistosoma mansoni peroxiredoxin 2. S. mansoni Prx2 activity coupled to TGR/GSH (TGR is thioredoxin glutathione reductase), NADPH fluorescence loss, qHTS. Potency, µM. actives 0.07% (n = 65,000)
#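 qHTS, coupled TGR/Prx2 format; 15 min compound preincubation at RT; reaction started with H2O2 (2.5 mM aliquot); kinetic NADPH fluorescence decrease, ex 365/em 450 nm.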
# LT uptake inh: blocks cellular internalization of anthrax lethal toxin; Cells, anthrax lethal toxin internalization, FRET ratio (460/530); Potency, µM (highest dose often 40 µM), most hits filed as inhibitors; actives 0.67% (n = 70,000); AID 912; further: nearly all actives have a fitted effect of over 50% in size
# Hits are given with their value; . = inactive; ? = inconclusive; / = not tested or not shown; ! = repeats disagree; [ ] = remark or other dose. Unless noted, the call rests on the fitted dose curve.
SMILES,AmpC nodet inh,AmpC inh det,Prx2 Sm inh,LT uptake inh
Cc1cc(NC(=O)c2noc3c2CCc2ccccc2-3)n(-c2ccccc2)n1,2.5µM[single pt active],.,.,.
Cc1ccc(-c2nn3c(C)nnc3s2)cc1NC(=O)COc1ccc(Cl)cc1,.,.,.,.
CC(=O)N1CCN(c2ccc(NCc3ccc(C)s3)cc2)CC1,4µM[single pt active],.,.,.
CC(=O)c1ccc(OCC(O)CN2CCCC(C)C2)cc1 (stereo not drawn),3.2µM[single pt active],.,.,.
COC(=O)CNC(=O)C(C)NC(=O)OCc1ccccc1 (stereo not drawn),.,.,/,?
CC(C)CN(CCNC(=O)CC1Oc2ccccc2NC1=O)CC(C)C (stereo not drawn),4µM[single pt active],.,.,.
Cc1cccc(OCC(O)CN2C(C)(C)CC(O)CC2(C)C)c1C (stereo not drawn),.,.,.,.
CCCCN(CC)CCCNC(=O)c1cc2c(=O)n(C)c3ccccc3c2n1C,.,.,.,4µM
CN1CCN(CCCN2c3ccccc3Sc3ccc(C(F)(F)F)cc32)CC1,.[5.75 µM],.[5.75 µM],.,10µM!
O=C(CCN1C(=O)C2C3C=CC(C3)C2C1=O)NCCN1CCCc2ccccc21 (stereo not drawn),.,.,.,.
O=C(NCc1ccccn1)c1ccc(/C=N/O)nc1,.,.,.,.
N=C1Sc2ccccc2C2=NCCCN12,.,.,.,0.025µM
CCN(CCNC(=O)C1CCCN(S(=O)(=O)c2cnc[nH]2)C1)c1ccccc1 (stereo not drawn),4µM[single pt active],.,.,.
O=C1CSC2(CCN(CCCN3c4ccccc4Sc4ccc(Cl)cc43)CC2)N1,.[5.75 µM],.[5.75 µM],.,.[8 µM]
CCOC(=O)c1ccc(NC(=O)CCc2nc(-c3ccc(Cl)cc3)no2)cc1,.,.,.,.
COc1ccc(-n2c(SCC(N)=O)nnc2-c2ccccc2F)cc1,.,.,.,.
CC1(C)CC(=O)C=C(Nc2ccc3c(c2)OCCO3)C1,.,.,/,.
COc1ccc(-c2nc(CS(=O)CC(=O)N3CCCC3)c(C)o2)cc1 (stereo not drawn),4µM[single pt active],.,.,.
COc1ccc2[nH]cc(CCNc3ccnc(-c4ccccc4C)n3)c2c1,.,.,.,?
Cn1c(Cn2c(=O)sc3ccccc32)nnc1SCc1ccccn1,.,.,.,.
O=C(NCCN1CCOCC1)c1cc(-c2ccc(Cl)cc2)on1,.,.,.,?
O=C(Nc1nc(-c2ccccn2)cs1)c1ccc(Cl)s1,.,.,.,6.3µM
Fc1ccccc1N1CCN(Cc2nc(-c3ccccc3)no2)CC1,.,.,.,/
COc1ccc(-c2nc(CS(=O)CC(=O)NCc3ccc4c(c3)OCO4)c(C)o2)cc1 (stereo not drawn),.,.,.,.
COC(=O)Cn1c(CN2CCN(c3ccc(F)cc3)CC2)nc2c1c(=O)n(C)c(=O)n2C,.,.,/,?
SMILES,AmpC nodet inh,AmpC inh det,Prx2 Sm inh,LT uptake inh
CCCC1(CCC)C(=O)NC(=NCc2ccccc2)NC1=O,.,.,.,13µM
O=C(NCCc1ccccc1)C1CCCN(S(=O)(=O)c2cccnc2)C1 (stereo not drawn),.,.,.,.
CCN(CC)c1ccc(NC(=O)CC2Oc3ccccc3NC2=O)c(C)c1 (stereo not drawn),4µM[single pt active],.,.,?
Cc1ccc(/C(C#N)=C\c2cn(C)c3ccccc23)cc1,.,.,.,7.9µM
Cc1ccccc1NC(=O)CCN1CCN(C/C=C/c2ccccc2)CC1,.,.,/,.
CCC(Sc1nccn1C)C(=O)Nc1cccc2ccccc12 (stereo not drawn),.,.,.,.
CCN(C(=O)CSc1nnnn1-c1cc(C)ccc1OC)C1CCS(=O)(=O)C1 (stereo not drawn),.,.,.,.
CCS(=O)(=O)Nc1ccc2c(c1)N(C(C)=O)c1ccccc1CC2,.,.,.,?
COc1cccc(-c2nn(C)c3sc(C(=O)N4CCN(c5ccccn5)CC4)cc23)c1,.,.,.,10µM
CCOC(=O)c1c(NC(=O)CSc2nnc(-c3ccccc3)n2CC)sc(C(C)=O)c1C,.,.,/,.
Cn1c(C(=O)NCCN2CCN(Cc3ccccc3)CC2)cc2c(=O)n(C)c3ccccc3c21,?,.,.,.
O=C(O)c1ccccc1C(=O)Nc1cc2c(cc1Br)-c1ccccc1C2=O,.[5.75 µM],.[5.75 µM],.,?
Cc1ccccc1-c1nc(CS(=O)CC(=O)NCc2ccccc2)c(C)o1 (stereo not drawn),4µM[single pt active],.,.,.
CCc1cc(=O)oc2cc(C)cc(O)c12,4µM[single pt active],.,.,.
CCCn1c(CCC(=O)O)ccc1-c1ccc(OC)cc1,.,.,.,/
CN(C)c1ncc2nc(-c3ccc(F)cc3)c(=O)n(C3CC3)c2n1,.,.,.,?
COc1ccc2c(c1)c(CCN1CCOCC1)c(C)n2C(=O)c1cccc(Cl)c1Cl,/,/,/,13µM
COc1ccc(C(=O)N2CCC(n3c(C)nc4cc(F)ccc43)CC2)cc1OC,.,.,.,.
O=C(Nc1cccc(Br)c1)c1cc2ccccc2o1,.,.,/,5µM
O=C(NCN1C(=O)C2C3C=CC(C3)C2C1=O)Nc1nncs1 (stereo not drawn),.,.,.,.
CCOC(=O)C1CCCN(C(=O)c2ccc(CS(=O)(=O)Cc3ccccc3C)o2)C1 (stereo not drawn),.,.,.,?
Cc1csc2nc(CSc3nncn3-c3ccccc3)c(Br)n12,.,.,.,.
Cc1n[nH]c(C)c1S(=O)(=O)N1CCCC(C(=O)NC2CCCc3ccccc32)C1 (stereo not drawn),4µM[single pt active],.,.,.
Cc1ccc(C2CC(c3ccccc3C)n3nc(N)nc3N2)cc1 (stereo not drawn),4µM[single pt active],.,.,.
Cc1ccc(/C(C#N)=C/c2cccc([N+](=O)[O-])c2)cc1,.[5.75 µM],.[5.75 µM],.,?
SMILES,AmpC nodet inh,AmpC inh det,Prx2 Sm inh,LT uptake inh
COc1ccc(-c2[nH]ncc2-c2cnn(-c3ccccc3)c2)c(O)c1,.,.,.,13µM
COc1ccc(OCc2nnc3n2N=C(c2ccc(OC)cc2)CS3)cc1,3.98µM[single pt active],.,.,.
COc1ccc(C2CC(=O)N3CN(c4ccc(C)c(Cl)c4)CSC3=C2C#N)cc1 (stereo not drawn),2.51µM[single pt active],.,/,.
N#Cc1ccccc1Cn1c(=O)n(Cc2ccc(C(=O)NCc3ccco3)cc2)c(=O)c2sccc21,4µM[single pt active],.,/,.
O=C(NC1CCCC1)C(c1ccc(N2CCOCC2)cc1)N(Cc1ccco1)C(=O)c1ccco1 (stereo not drawn),.,.,.,.
Cc1cccc(N2CSC3=C(C#N)C(c4ccc(C)o4)CC(=O)N3C2)c1 (stereo not drawn),15.8µM,.,.,/
O=C(Cn1nc(Cc2ccncc2)c2ccccc2c1=O)N1CCc2ccccc2C1,4µM[single pt active],.,.,.
CCC1(CC)C(=O)NC(=NCCc2c[nH]c3ccccc23)NC1=O,.,.,.,?
CCOC(=O)c1c(-c2ccccc2)c(C(C)=O)c(=O)n(C)c1C,4µM[single pt active],.,.,.
O=c1[nH]c2ccccc2n1CCCSCCCn1c(=O)[nH]c2ccccc21,.,.,.,?
O=c1cc(N2CCc3ccccc3C2)[nH]c(=O)n1-c1ccc(Br)cc1,16µM[single pt active],.,.,.
O=C(Nc1ccc(Nc2ccccc2)cc1)c1ccc(Br)o1,.,.,.,13µM
O=C(OCc1c(Cl)cccc1Cl)c1ccccn1,.,.,.,.
Cc1ccc(NC(=O)CC2Oc3ccccc3NC2=O)c(C)c1 (stereo not drawn),4µM[single pt active],.,.,.
Oc1ccc(-c2nc(-c3ccc(O)c(O)c3)cs2)cc1,.,.,/,13µM

# Screening results (PubChem BioAssay)
